Compound activity deposited in PubChem by The Scripps Research Institute Molecular Screening Center.
TbREL1 inh – TbREL1 inhibition, primary screen. AID 1117264. P86926. 0.49% of 89,000 active. TbREL1 RNA ligation, FRET fluorescence. inhibition, % at 9.66 µM;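 active = inhibition above the mean inhibition across all screened compounds plus 3 SD, cut at about 11% in these data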;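 note: 0% = plate median of test wells and 100% = NSC42067 control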
Target sequence (P86926 whole entry, looked up): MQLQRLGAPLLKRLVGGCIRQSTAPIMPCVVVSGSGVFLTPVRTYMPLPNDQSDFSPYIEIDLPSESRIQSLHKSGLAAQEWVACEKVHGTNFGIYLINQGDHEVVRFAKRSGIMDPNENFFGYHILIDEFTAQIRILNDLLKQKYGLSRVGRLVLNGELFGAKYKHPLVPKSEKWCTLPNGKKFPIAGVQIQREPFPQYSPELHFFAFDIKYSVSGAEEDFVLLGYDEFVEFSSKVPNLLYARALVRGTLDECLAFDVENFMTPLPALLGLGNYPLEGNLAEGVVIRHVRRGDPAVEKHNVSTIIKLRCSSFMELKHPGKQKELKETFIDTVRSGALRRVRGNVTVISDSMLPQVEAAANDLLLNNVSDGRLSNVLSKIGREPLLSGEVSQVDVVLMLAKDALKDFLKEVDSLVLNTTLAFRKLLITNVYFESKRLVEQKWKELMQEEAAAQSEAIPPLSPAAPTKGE
TbREL1 confirm – TbREL1 inhibition, confirmation; inhibition, % at 9.66 µM; TbREL1 RNA ligation, FRET fluorescence; shares compounds with TbREL1 inh; 37% of 390 active;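 active = mean inhibition across replicates above a set limit taken from the earlier primary screen, cut at about 11% in these data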;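 note: 0% = REL1 with substrate and DMSO and 100% = REL1 plus control inhibitor NSC42067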
* = called active by the depositor. This excerpt belongs to a sample that is enriched for hits.

SMILES	TbREL1 inh	others
COC(=O)C1=C(C)N(Cc2ccc(F)cc2)C(=S)NC1c1ccc(Cl)cc1 (stereo unspecified)	-1
C/C(=N\Nc1ccc(Cl)c(C(=O)O)c1)c1cccc([N+](=O)[O-])c1	2
COC(=O)C1=C(C)N(Cc2ccccc2C(F)(F)F)C(=NCC2CC2)NC1c1ccc(F)cc1 (stereo unspecified)	12*	TbREL1 confirm=11*
Cc1ccc(NC(=O)NNC(=O)CCn2nc(C)c([N+](=O)[O-])c2C)cc1C	2
COC(=O)C1=C(C)N(Cc2cccc(C(F)(F)F)c2)C(=NCc2ccc(OC)cc2)NC1c1ccc(F)cc1 (stereo unspecified)	12*	TbREL1 confirm=14*
O=C1NC[C@@H](CCCCN2C[C@H](Cc3ccc(O)cc3)N(CCc3ccccc3)C(=O)C2=O)N(CCc2ccc(O)cc2)C1=O	2
CNCC/C=C1/c2ccccc2CSc2ccccc21	5
Cc1ccc(C(=O)CCC(=O)Nc2ncccc2O)cc1	-2
COC(=O)C1=C(C)N(Cc2ccccc2C(F)(F)F)C(=NCc2ccccc2)NC1c1ccc(Cl)cc1 (stereo unspecified)	14*	TbREL1 confirm=16*
O=c1c2cc3cc4c(cc3nc2ncn1Cc1cccnc1)OCO4	2
COc1ccc(-c2cc(-c3nnc(SCC(=O)N4CCOCC4)n3N)[nH]n2)cc1	0
O=C(Nc1nccs1)c1cnccn1	7
CC(C)(C)CC(=O)Nc1nnc(SCC(=O)NC2CCCC2)s1	1
CSc1ccc(C=NNC(=O)c2cc(-c3ccc(Cl)cc3)n[nH]2)cc1	1
C=CCN=C1NC(c2ccccc2)C(C(=O)OC)=C(C)N1Cc1ccccc1C(F)(F)F (stereo unspecified)	7
COc1cccc(C2=CC(=O)CC(c3ccco3)C2)c1 (stereo unspecified)	-1
O=C(O)c1cnn2c(C(F)(F)F)cc(-c3ccco3)nc12	6
O=C(O)c1cc(N2C(=O)C=CC2=O)cc(N2C(=O)C=CC2=O)c1	85*	TbREL1 confirm=30*
Cc1ccc2c(c1)-c1c(cnn1CC(=O)NCCc1ccc(O)cc1)CO2	-1
CC(C)c1c(Cl)c(O)c(-c2ccccc2)c(=O)n1-c1ccc(F)cc1	17*	TbREL1 confirm=13*
O=C(c1cccc(F)c1F)N(Cc1ccccn1)CC1CCCO1 (stereo unspecified)	2
C=CCN1C(=O)[C@H](CC(=O)NCCCC)[C@@]2(C(=O)OCC)CCCC=C12	-3
OCc1ccnc2c(O)cccc12	0
COc1ccc(Nc2nc(NCc3ccco3)nc(N)c2[N+](=O)[O-])cc1	0
CCOC(=O)c1cccc(C2=CC(=O)C[C@H](c3ccc(OC)c(OC)c3)C2)c1	-2
COCCCNC(=O)c1ccc(Cn2c(=O)c3ccccc3n(Cc3ccc([N+](=O)[O-])cc3)c2=O)cc1	-2
Oc1ccc(Cl)c2cccnc12	1
Fc1ccc(-c2n[nH]c(=S)n2N=Cc2ccc(-c3ccccc3)cc2)cc1	0
Cc1c(Cl)c(-c2n[nH]c(=S)n2-c2ccccc2)nn1C	-5
